Results reported in PubChem BioAssay (Tox21).
Unmarked numbers belong to inactive results. Results filed as inconclusive are left out. Where a call stands in place of a potency, no number is given. Calls of active or inactive are those of the source. Unless noted, calls come from the whole dose curve; as a rule, active = well fitted curve in the direction sought with a large enough effect in the repeat runs; inconclusive = weak or mixed curves; inactive = no such curve, though single readings can be large; an effect the other way counts as inactive or inconclusive.

Experiments:
[1] = target: Estrogen receptor beta (Homo sapiens) (UniProt Q92731); assay: qHTS assay to identify small molecule antagonists of the estrogen receptor beta (ER-beta) signaling pathway (AID 1259378; active = well fitted inhibition curve with a large enough effect in the signal ratio in the repeat runs, not every such curve was filed as active; the % refers to the signal ratio; note: potency is the fitted concentration of half-maximal effect)
Sequence of Estrogen receptor beta (Homo sapiens) (Q92731 whole entry, looked up): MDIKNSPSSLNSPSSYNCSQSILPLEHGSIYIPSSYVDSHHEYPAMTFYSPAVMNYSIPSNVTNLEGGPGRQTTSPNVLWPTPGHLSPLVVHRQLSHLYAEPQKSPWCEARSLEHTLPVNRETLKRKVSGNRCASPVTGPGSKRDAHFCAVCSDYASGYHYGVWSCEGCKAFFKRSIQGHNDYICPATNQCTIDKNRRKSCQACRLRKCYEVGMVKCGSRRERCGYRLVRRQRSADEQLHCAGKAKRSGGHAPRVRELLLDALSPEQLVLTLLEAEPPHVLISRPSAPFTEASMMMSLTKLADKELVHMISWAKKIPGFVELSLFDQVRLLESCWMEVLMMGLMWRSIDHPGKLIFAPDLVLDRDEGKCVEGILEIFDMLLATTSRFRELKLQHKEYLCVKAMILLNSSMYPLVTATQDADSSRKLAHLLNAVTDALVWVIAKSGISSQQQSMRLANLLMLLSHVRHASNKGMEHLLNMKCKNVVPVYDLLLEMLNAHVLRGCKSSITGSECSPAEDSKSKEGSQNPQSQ
Procedure, shortened: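 ER-beta-UAS-bla HEK293T cells in 2% charcoal-stripped FBS medium treated with compound plus 1nM final 17-beta-estradiol for 16 hr at 37C. Beta-lactamase reporter read by FRET substrate fluorescence after 2 hours at room temperature.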

[2] = qHTS assay to identify small molecule agonists of the estrogen receptor beta (ER-beta) signaling pathway - cell viability counter screen (AID 1259380); note: nearly all actives have a fitted effect of over 30% in size; note: potency is the fitted concentration of half-maximal effect
Procedure, shortened: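 Compounds dissolved in DMSO were pin-transferred onto ER-beta-UAS-bla HEK293T cells that had settled 6 hr, and exposure ran 16 hr at 37C. Following the reporter read, CellTiter-Glo luminescence after 30 min at room temperature indicated cytotoxicity.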

[3] = qHTS assay to identify small molecule antagonists of the estrogen receptor beta (ER-beta) signaling pathway - cell viability counter screen (AID 1259382); note: nearly all actives have a fitted effect of over 55% in size; note: potency is the fitted concentration of half-maximal effect
Procedure, shortened: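 CellTiter-Glo ATP luminescence measured after the LiveBLAzer read in the same wells; ER-beta-UAS-bla HEK293T cells, 16 hr compound treatment with 1nM 17-beta-estradiol agonist at 37C, 5% CO2.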

[4] = target: Estrogen receptor (Homo sapiens) (UniProt P03372); assay: qHTS assay to identify small molecule agonists of the estrogen receptor alpha (ER-alpha) signaling pathway in the presence of an antagonist (AID 1259383; calls by dose curve; note: top concentration of the series differs between compounds; nearly all actives have a fitted effect of over 15% in size)
Sequence of Estrogen receptor (Homo sapiens) (P03372 whole entry, looked up): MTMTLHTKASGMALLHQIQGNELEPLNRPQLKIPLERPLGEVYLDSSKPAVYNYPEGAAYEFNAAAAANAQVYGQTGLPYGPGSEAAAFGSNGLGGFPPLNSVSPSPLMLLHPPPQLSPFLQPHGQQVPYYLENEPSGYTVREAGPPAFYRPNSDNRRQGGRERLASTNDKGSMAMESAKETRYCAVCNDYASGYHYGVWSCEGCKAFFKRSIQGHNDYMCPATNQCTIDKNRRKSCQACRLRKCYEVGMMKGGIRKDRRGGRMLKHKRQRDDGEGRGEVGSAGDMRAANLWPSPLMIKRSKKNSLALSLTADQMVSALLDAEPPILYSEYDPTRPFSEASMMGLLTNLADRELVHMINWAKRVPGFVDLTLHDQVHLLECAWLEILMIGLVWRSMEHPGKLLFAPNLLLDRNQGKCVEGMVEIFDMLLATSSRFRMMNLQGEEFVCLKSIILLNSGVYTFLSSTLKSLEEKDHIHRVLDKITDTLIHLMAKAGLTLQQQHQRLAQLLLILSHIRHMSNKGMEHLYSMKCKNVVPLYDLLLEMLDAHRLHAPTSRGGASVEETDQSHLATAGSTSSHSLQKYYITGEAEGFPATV
Procedure, shortened: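 Luminescent ERE-luciferase reporter, VM7Luc4E2 cells (endogenous ER-alpha); 10.0nM ICI-182,780 final; 15-point compound titration; 22hr at 37C; ONE-Glo, 30min RT.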

[5] = qHTS assay to identify small molecule agonists or antagonists of the thyroid stimulating hormone receptor (TSHR) signaling pathway - wild type cell line counter screen (AID 1259384; calls by dose curve)
Procedure, shortened: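 Wild-type Hek293 cells, 800/well, 18 h at 37C, then compound with Ro20-1724 for 30 min RT. cAMP by HTRF (cAMP-d2/anti-cAMP cryptate), 1 h RT, fluorescence read. 15 concentrations, triplicates.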

[6] = qHTS assay to identify small molecule agonists of the estrogen receptor alpha (ER-alpha) signaling pathway in the presence of an antagonist - cell viability counter screen (AID 1259386);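 note: series mostly up to about 92 µM; cells exposed to compounds for 22 h at 37 °C before the viability read; nearly all actives have a fitted effect of over 30% in size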
Procedure, shortened: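 Using estrogen-depleted VM7Luc4E2 cells, the 15-concentration compound series was applied together with 10.0nM ICI-182,780 and incubated 22hr at 37C/5% CO2. Cell viability was then scored by CellTiter-Fluor.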

[7] = target: Progesterone receptor (Homo sapiens) (UniProt P06401); assay: qHTS assay to identify small molecule agonists of the progesterone receptor (PR) signaling pathway (AID 1346784; calls by dose curve; note: nearly all actives have a fitted effect of over 30% in size)
Sequence of Progesterone receptor (Homo sapiens) (P06401 whole entry, looked up): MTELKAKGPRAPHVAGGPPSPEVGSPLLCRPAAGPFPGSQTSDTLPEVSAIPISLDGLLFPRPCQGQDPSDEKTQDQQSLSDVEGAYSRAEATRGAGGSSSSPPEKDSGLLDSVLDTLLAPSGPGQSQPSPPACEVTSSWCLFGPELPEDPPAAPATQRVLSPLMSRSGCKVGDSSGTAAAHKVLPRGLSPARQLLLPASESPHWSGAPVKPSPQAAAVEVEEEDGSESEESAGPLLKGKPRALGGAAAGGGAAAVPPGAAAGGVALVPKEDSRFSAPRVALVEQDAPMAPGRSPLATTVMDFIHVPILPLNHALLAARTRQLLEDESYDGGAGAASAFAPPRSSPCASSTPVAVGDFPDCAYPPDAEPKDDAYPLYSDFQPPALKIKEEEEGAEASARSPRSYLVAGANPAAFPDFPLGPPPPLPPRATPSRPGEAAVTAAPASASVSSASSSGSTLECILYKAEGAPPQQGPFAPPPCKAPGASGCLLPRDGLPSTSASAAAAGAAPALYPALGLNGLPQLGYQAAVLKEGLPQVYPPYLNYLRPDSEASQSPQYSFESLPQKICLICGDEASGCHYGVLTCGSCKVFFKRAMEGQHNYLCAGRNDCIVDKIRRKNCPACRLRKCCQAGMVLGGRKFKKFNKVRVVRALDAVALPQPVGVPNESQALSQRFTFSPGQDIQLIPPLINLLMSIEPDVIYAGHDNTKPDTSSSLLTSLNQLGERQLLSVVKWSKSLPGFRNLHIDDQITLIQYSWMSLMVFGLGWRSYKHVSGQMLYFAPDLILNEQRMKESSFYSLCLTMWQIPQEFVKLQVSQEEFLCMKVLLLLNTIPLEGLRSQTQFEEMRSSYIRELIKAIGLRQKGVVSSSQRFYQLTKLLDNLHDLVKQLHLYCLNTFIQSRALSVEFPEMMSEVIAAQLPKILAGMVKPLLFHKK
Procedure, shortened: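 Beta-lactamase reporter read-out: after 16 hr compound treatment at 37C and a further 2 hr at room temperature with LiveBLAzer B/G FRET substrate, fluorescence was measured in PR-UAS-bla HEK 293T cells grown in 2% charcoal-stripped serum.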

[8] = target: Progesterone receptor (Homo sapiens) (UniProt P06401); assay: qHTS assay to identify small molecule antagonists of the progesterone receptor (PR) signaling pathway (AID 1346795; active = well fitted inhibition curve with a large enough effect in the signal ratio in the repeat runs, not every such curve was filed as active; the % refers to the signal ratio; note: potency is the fitted concentration of half-maximal effect)
Procedure, shortened: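 Read-out is fluorescence from the LiveBLAzer B/G FRET substrate, cleaved by a UAS-controlled beta-lactamase in PR-UAS-bla HEK293T cells after 16 hr exposure to compound plus 1 nM promegestone (final), followed by 2 hr at room temperature.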

[9] = qHTS assay to identify small molecule agonists of the progesterone receptor (PR) signaling pathway - cell viability counter screen (AID 1346799; calls by dose curve; note: nearly all actives have a fitted effect of over 45% in size; note: potency is the fitted concentration of half-maximal effect)
Procedure, shortened: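 Luminescence from CellTiter-Glo, added after the beta-lactamase FRET read in the same wells, gave cytotoxicity in PR-UAS-bla HEK293T cells treated with compounds for 16 hr at 37C.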

[10] = qHTS assay to identify small molecule antagonists of the TGF-beta/Smad signaling pathway - cell viability counter screen (AID 1346824); note: nearly all actives have a fitted effect of over 50% in size
Procedure, shortened: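 SBE-bla HEK 293T cells, incubated overnight, then compound plus 0.25 ng/mL TGF-beta1 (stock added) for 5 hr at 37 C. Viability was read in the same wells by CellTiter-Glo luminescence after 30 min at room temperature.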

[11] = qHTS assay to identify small molecule agonists of the TGF-beta/Smad signaling pathway - cell viability counter screen (AID 1346829); note: top concentration of the series differs between compounds; nearly all actives have a fitted effect of over 45% in size
Procedure, shortened: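 CellTiter-Glo luminescence readout; SBE-bla HEK 293T cells, overnight plating, compound 5 hr at 37 C/5% CO2, then bla substrate 2 hr RT, then CellTiter-Glo 30 min RT.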

[12] = target: Thyrotropin-releasing hormone receptor (Homo sapiens) (UniProt P34981); assay: qHTS assay to identify small molecule antagonists of the thyrotropin-releasing hormone receptor (TRHR) signaling pathway (AID 1346877; active = well fitted inhibition curve with a large enough effect in the repeat runs, not every such curve was filed as active; note: series mostly up to about 51 µM)
Sequence of Thyrotropin-releasing hormone receptor (Homo sapiens) (P34981 whole entry, looked up): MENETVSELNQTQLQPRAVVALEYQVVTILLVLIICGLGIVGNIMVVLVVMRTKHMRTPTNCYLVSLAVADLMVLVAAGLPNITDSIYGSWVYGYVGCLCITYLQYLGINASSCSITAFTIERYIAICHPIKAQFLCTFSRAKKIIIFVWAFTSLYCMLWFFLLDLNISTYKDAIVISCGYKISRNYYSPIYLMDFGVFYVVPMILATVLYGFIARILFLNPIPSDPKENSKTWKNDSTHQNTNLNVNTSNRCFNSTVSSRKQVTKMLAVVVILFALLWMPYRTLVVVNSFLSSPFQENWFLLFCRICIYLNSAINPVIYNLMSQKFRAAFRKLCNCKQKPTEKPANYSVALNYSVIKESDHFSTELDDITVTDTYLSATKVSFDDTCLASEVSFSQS
Procedure, shortened: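 Calcium signal in dye-loaded TRHR/HEK293 cells; compounds added 5 min before TRH (1 nM final); fluorescence monitored 3 min at 1 s steps.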

[13] = target: Thyrotropin-releasing hormone receptor (Homo sapiens) (UniProt P34981); assay: qHTS assay to identify small molecule agonists of the thyrotropin-releasing hormone receptor (TRHR) signaling pathway (AID 1346891; calls by dose curve; note: series mostly up to about 58 µM)
Procedure, shortened: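 Intracellular calcium rise, read as fluorescence every second for 3 min, served as the agonist signal in dye-loaded HEK293 cells expressing TRHR; each compound ran at 15 concentrations in triplicate.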

[14] = qHTS assay to identify small molecule agonists of the androgen receptor (AR) signaling pathway in the presence of an antagonist - cell viability counter screen (AID 1259379); note: nearly all actives have a fitted effect of over 25% in size; note: potency is the fitted concentration of half-maximal effect
Procedure, shortened: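 Each compound was tested at 15 concentrations on MDA-kb2 cells in the presence of 3.0uM nilutamide. Viability was measured by CellTiter-Fluor fluorescence after a 16 hr incubation at 37C in a CO2-free atmosphere.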

[15] = qHTS assay to identify small molecule agonists of the TGF-beta/Smad signaling pathway (AID 1346859; active = well fitted activation curve with a large enough effect in the signal ratio in the repeat runs, not every such curve was filed as active; the % refers to the signal ratio; note: potency is the fitted concentration of half-maximal effect; for activation: series mostly up to about 77 µM)
Procedure, shortened: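 SBE-bla HEK 293T, 4,000 cells/well, plated o/n; cpd in DMSO, 5 hr, 37 C/5% CO2; B/G FRET substrate 2 hr RT; ex 405, em 460/530 nm.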

[16] = Human pregnane X receptor (PXR) small molecule agonists, qHTS cell viability counter screen (AID 1346977); note: nearly all actives have a fitted effect of over 50% in size; note: potency is the fitted concentration of half-maximal effect
Procedure, shortened: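 PXR-Luc HepG2, 2,000 cells/well, 5% charcoal-stripped FBS; 5hr settle; cpd 24hr, 37C/5% CO2; CellTiter-Fluor at 23hr, read 1hr later (fluorescence).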

[17] = target: Androgen receptor (Homo sapiens) (UniProt P10275); assay: qHTS assay to identify small molecule agonists of the androgen receptor (AR) signaling pathway in the presence of an antagonist (AID 1259381; calls by dose curve; note: nearly all actives have a fitted effect of over 15% in size)
Sequence of Androgen receptor (Homo sapiens) (P10275 whole entry, looked up): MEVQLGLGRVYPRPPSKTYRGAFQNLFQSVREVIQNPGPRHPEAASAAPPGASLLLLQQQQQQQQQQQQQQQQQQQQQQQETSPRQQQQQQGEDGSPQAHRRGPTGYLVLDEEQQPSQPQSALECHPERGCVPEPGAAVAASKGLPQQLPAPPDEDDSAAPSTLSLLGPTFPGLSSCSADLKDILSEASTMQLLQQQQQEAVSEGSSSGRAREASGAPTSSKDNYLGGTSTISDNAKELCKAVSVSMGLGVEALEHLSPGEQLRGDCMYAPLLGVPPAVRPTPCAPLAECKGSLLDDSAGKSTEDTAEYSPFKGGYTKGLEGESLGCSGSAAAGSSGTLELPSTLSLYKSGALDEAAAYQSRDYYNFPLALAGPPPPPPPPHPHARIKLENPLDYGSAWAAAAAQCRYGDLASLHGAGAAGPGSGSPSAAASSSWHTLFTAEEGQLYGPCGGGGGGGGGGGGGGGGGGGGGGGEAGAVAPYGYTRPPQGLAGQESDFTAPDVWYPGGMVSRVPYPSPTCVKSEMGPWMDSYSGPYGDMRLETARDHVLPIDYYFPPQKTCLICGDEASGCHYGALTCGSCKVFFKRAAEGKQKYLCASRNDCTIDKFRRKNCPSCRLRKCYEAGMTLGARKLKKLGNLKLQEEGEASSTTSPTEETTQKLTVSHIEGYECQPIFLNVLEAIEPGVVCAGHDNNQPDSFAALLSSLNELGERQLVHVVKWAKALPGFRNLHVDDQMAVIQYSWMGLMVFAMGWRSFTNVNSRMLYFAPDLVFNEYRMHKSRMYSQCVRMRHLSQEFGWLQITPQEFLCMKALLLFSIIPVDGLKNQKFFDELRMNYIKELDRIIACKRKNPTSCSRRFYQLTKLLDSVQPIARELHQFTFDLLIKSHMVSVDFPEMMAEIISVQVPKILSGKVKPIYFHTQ
Procedure, shortened: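 Plated MDA-kb2 cells (3,000/well) were pre-incubated 5hr, given nilutamide (3.0uM final) or buffer, then dosed with compounds in DMSO at 15 concentrations. Luciferase activity was quantified by luminescence after 16hr at 37C.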

[18] = target: Thyrotropin receptor (Homo sapiens) (UniProt P16473); assay: qHTS assay to identify small molecule antagonists of the thyroid stimulating hormone receptor (TSHR) signaling pathway (AID 1259385; calls by dose curve; note: nearly all actives have a fitted effect of over 20% in size)
Sequence of Thyrotropin receptor (Homo sapiens) (P16473 whole entry, looked up): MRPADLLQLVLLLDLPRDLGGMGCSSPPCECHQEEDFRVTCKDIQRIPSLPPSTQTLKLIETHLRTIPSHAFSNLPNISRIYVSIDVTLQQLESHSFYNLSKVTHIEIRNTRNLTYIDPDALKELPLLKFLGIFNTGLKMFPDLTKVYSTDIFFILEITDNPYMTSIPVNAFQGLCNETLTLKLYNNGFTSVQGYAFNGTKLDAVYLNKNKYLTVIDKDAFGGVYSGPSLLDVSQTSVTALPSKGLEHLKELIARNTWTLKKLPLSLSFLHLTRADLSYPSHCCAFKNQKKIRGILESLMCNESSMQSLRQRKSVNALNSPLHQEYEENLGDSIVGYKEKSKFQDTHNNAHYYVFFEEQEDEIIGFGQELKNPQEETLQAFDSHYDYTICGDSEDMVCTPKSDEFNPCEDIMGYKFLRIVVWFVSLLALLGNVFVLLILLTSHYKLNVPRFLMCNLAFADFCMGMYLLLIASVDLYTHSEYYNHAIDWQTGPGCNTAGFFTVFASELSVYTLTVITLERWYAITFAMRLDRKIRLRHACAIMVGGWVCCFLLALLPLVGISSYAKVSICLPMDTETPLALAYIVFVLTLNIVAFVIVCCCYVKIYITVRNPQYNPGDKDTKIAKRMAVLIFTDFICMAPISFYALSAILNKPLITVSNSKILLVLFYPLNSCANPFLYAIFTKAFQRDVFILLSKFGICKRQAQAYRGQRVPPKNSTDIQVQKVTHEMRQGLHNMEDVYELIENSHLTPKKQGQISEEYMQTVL
Procedure, shortened: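 TSHR-HEK293 cells (800/well) plated 18 h, then compounds with Ro20-1724 and TSH at 1.5 ng/mL final, 30 min at room temperature. cAMP quantified by HTRF (cAMP-d2/anti-cAMP-cryptate, 1 h); 15 concentrations in triplicate.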

[19] = qHTS assay to identify small molecule antagonists of the progesterone receptor (PR) signaling pathway - cell viability counter screen (AID 1346798);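 note: HEK293T PR-UAS-bla cells stimulated with the agonist R5020; series mostly up to about 92 µM; nearly all actives have a fitted effect of over 50% in size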
Procedure, shortened: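 HEK293T PR-UAS-bla, 2% charcoal-stripped FBS; 4 hr pre-plate; cpd + R5020, 16 h 37C; LiveBLAzer read first; then CellTiter-Glo 30 min RT, luminescence.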

Clc1ccc(C(Cn2ccnc2)OCc2ccsc2Cl)c(Cl)c1 (stereo unspecified)
Potency [1]: 10.6 µM (active) | Potency [2]: 23.7 µM (active) | Potency [3]: 29.8 µM (active) | Potency [4]: inactive | outcome [5]: inactive | Potency [6]: inactive | outcome [7]: inactive | Potency [8]: 3.35 µM (active) | Potency [9]: 8.41 µM (active) | Potency [10]: inactive | Potency [11]: inactive | Potency [12]: inactive | Potency [13]: inactive

C=CC(=O)OCCC#N
Potency [1]: inactive | Potency [14]: inactive | Potency [3]: inactive | outcome [5]: inactive | Potency [6]: inactive | outcome [7]: inactive | Potency [8]: inactive | Potency [9]: inactive | Potency [10]: inactive | Potency [11]: inactive | Potency [15]: inactive | Potency [12]: inactive | Potency [13]: inactive | Potency [16]: inactive

OCCCc1cccnc1
Potency [14]: inactive | Potency [2]: inactive | Potency [17]: inactive | Potency [3]: inactive | Potency [4]: inactive | outcome [5]: inactive | Potency [18]: inactive | Potency [6]: inactive | outcome [7]: inactive | Potency [8]: inactive | Potency [19]: inactive | Potency [9]: inactive | Potency [10]: inactive | Potency [11]: inactive | Potency [15]: inactive | Potency [12]: inactive | Potency [13]: inactive | Potency [16]: inactive

Clc1ccc(C(Cn2ccnc2)OCc2c(Cl)cccc2Cl)c(Cl)c1 (stereo unspecified)
Potency [14]: inactive | Potency [2]: 29.8 µM (active) | Potency [17]: inactive | Potency [3]: 23.7 µM (active) | Potency [4]: inactive | outcome [5]: inactive | Potency [18]: inactive | Potency [6]: inactive | Potency [8]: 4.22 µM (active) | Potency [9]: 5.96 µM (active) | Potency [10]: inactive | Potency [11]: inactive | Potency [15]: inactive | Potency [16]: 23.7 µM (active)

CCOC(=O)C1=C(C)NC(C)=C(C(=O)OCC)C1c1ccccc1/C=C/C(=O)OC(C)(C)C
Potency [1]: inactive | Potency [2]: 23.7 µM (active) | Potency [17]: inactive | Potency [3]: inactive | Potency [4]: inactive | outcome [5]: inactive | Potency [8]: 26.6 µM (active) | Potency [10]: inactive | Potency [11]: inactive | Potency [15]: 23.9 µM (active) | Potency [12]: inactive | Potency [13]: inactive

CC(=O)C=O
Potency [1]: inactive | Potency [14]: inactive | Potency [2]: inactive | Potency [17]: inactive | Potency [3]: inactive | Potency [4]: inactive | Potency [6]: inactive | outcome [7]: inactive | Potency [8]: inactive | Potency [19]: inactive | Potency [9]: inactive | Potency [10]: inactive | Potency [11]: inactive | Potency [15]: inactive | Potency [16]: inactive

CNC(=O)c1cc(Oc2ccc(NC(=O)Nc3ccc(Cl)c(C(F)(F)F)c3)cc2)ccn1
Potency [1]: 9.44 µM (active) | Potency [14]: 29.8 µM (active) | Potency [2]: 29.8 µM (active) | Potency [4]: inactive | outcome [5]: inactive | Potency [18]: inactive | Potency [8]: 11.9 µM (active) | Potency [11]: inactive | Potency [15]: inactive | Potency [12]: inactive | Potency [13]: inactive | Potency [16]: 23.7 µM (active)

OCCN1CN(CCO)CN(CCO)C1
Potency [14]: inactive | Potency [2]: inactive | Potency [17]: inactive | Potency [3]: inactive | Potency [4]: inactive | outcome [5]: inactive | Potency [18]: inactive | Potency [6]: inactive | outcome [7]: inactive | Potency [8]: inactive | Potency [19]: inactive | Potency [9]: inactive | Potency [10]: inactive | Potency [11]: inactive | Potency [15]: inactive | Potency [12]: inactive | Potency [13]: inactive | Potency [16]: inactive
